# HCV inhibitor: blocks hepatitis C virus. hit rate 3.4% among 340,000. Potency, µM (titrated, usually from 41.8 µM), for the others: at the highest dose activity change, negative = inhibition, most hits filed as inhibitors. Huh7.5.1 HCVcc-Cre infection, luciferase reporter, 44 h; note: potency is the fitted concentration of half-maximal effect
#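 Reporter virus HCVcc-Cre (~0.5 moi) infects cells exposed to compound; seeding density 1,000 cells/well with 4 h settling beforehand. Luminescence, 15 sec read, taken 44 h post-infection following a 15 min RT substrate incubation.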
# Marburg entry inh: blocks Marburg virus binding to or entry into cells | hit rate 1.8% among 300,000 | AID 540276 | Potency, µM (titrated, usually from 37.8 µM), without a hit: at the highest dose activity change, negative = inhibition, actives largely listed as inhibitors | Marburg virus pseudotyped entry inhibition, cell reporter; calls by dose curve; tested in HEK293 cells; note: potency is the fitted concentration of half-maximal effect
# HCMV antiviral: human cytomegalovirus inhibition; HFF cells, HCMV-luciferase reporter, 72 h; active compounds read low; activity change, negative = inhibition, % at 57.5 µM; hit rate 4.5% among 410,000; AID 1259415; in the data active = activity change below about -60%; inconclusive = no clear call, values can overlap the other calls; inactive = above about -39%
#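 Human foreskin fibroblasts infected with luciferase-reporter HCMV at MOI 1 PFU/cell, compounds at two doses. Luciferase measured 72 h post infection; normalized to buffer-only basal and Salinomycin (10uM) controls.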
# Lassa entry inh: Lassa virus entry inhibition | Lassa virus pseudotype entry inhibition, cell reporter | Potency, µM (titrated, usually from 37.9 µM), without a hit: at the highest dose activity change, negative = inhibition, hits mostly inhibitors | hit rate 1.2% among 300,000; calls by dose curve; tested in HEK293 cells; note: potency is the fitted concentration of half-maximal effect; nearly all actives have a fitted effect of over 50% in size
# Pf growth 96h: inhibits malaria parasite growth, 96 h | P. falciparum luciferase reporter growth, 96 h | Potency, µM (highest dose often 28.7 µM), for inactives: at the top dose activity change, negative = inhibition, usual class: inhibitors | hit rate 6.9% among 320,000 | AID 504834; note: potency is the fitted concentration of half-maximal effect
#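 Plates of compound plus infected erythrocytes (2% hematocrit, 0.05% parasitemia final) incubate 96 hours, 37 C, 5% CO2. Detection reagent added; reduced luminescence from the parasites' luciferase reporter flags inhibition.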
# Pf growth 48h: P. falciparum growth inhibition at 48 hours (one generation); P. falciparum luciferase growth in erythrocytes, 48 h; Potency, µM (highest dose often 28.7 µM), without a hit: at the highest dose activity change, negative = inhibition, hits mostly inhibitors; hit rate 5.9% among 310,000; note: potency is the fitted concentration of half-maximal effect
#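 Firefly luciferase activity from engineered P. falciparum reports growth; inhibitors lower the luminescent signal. Cultures contained 2% hematocrit erythrocytes at 0.1% final parasitemia.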
# Starred values were filed as active, the others as inactive; ? = inconclusive; . = no result given; [ ] = dose if it differs, or a comment. Only some compounds are listed: those with a hit (about 14% of all), similar ones and a draw of the others. Unless noted, calls come from the whole dose curve; as a rule, active = well fitted inhibition curve with a large enough effect; inconclusive = small, poorly fitted or top-dose-only effect, or another doubt; inactive = no such curve, though single readings can be large or run the other way. % is set by controls: 0 for no effect and ±100 for the full control effect.
SMILES,HCV inhibitor,Marburg entry inh,HCMV antiviral,Lassa entry inh,Pf growth 96h,Pf growth 48h
Cc1ccc(NC(=O)c2ccc3nc(Cc4ccccc4)oc3c2)cc1F,.,.,-23.2,-1.7%[46.1 µM],.,.
CN1c2ccc(Cl)cc2C(=O)NC1C1CC=CCC1 (stereo not drawn),-17.5%,?,1.3,-0.5%,11.7µM*,-25.1%
CCN(CC)CCNC(=O)Cn1ncc2c3ccccc3n(Cc3ccc(Cl)cc3)c2c1=O,.,-10.3%[46.1 µM],11.0,3.6%[46.1 µM],.,.
Cn1c(=O)c2c(nc(CN3CCN(c4ccccc4)CC3)n2Cc2c(F)cccc2Cl)n(C)c1=O,-18.3%,?,-21.2,?,5.22µM*,?
COc1cc(OC)c(NC(=O)CN2CCCN(Cc3ccccc3C)S2(=O)=O)cc1Cl,.,.,10.5,-6.4%[46.1 µM],.,.
COc1ccc(OCCN2CCN(C(=O)c3ccc(OC)cc3)CC2)cc1,10µM*,?,-89.7*,?,18.6%,-4.0%
CCOC(=O)c1c(CN(C)C)n(C)c2c(O)c(N=NC(N)=O)c3ccc(Br)cc3c12,?,?,-14.9,-5.2%[46.1 µM],4.3%,0.415µM*
O=C1c2c(-c3ccc(Br)cc3)noc2CCN1Cc1cn(Cc2cccnc2)nn1,.,.,-18.8,.,.,.
CCCCOc1ccc(CNC(=O)c2cc3n(n2)CCCN(Cc2ccc(C)cc2)C3=O)cc1,.,.,-38.0,?,.,.
CCOC(=O)c1ccc(-c2ccc(/C=N/NC(=O)CN(c3ccccc3Br)S(C)(=O)=O)o2)cc1,11.2µM*,?,10.5,13.9%,25.9%,-62.8%
CCc1ccc2[nH]c(=O)c(C(c3nnnn3CC3CCCO3)N3CCCc4ccccc43)cc2c1 (stereo not drawn),-5.9%,9.2µM*,-30.9,-25.4%,?,11.7µM*
Clc1ccccc1CSc1cnnc2ccccc12,5.8%,?,11.0,0.3%[46.1 µM],.,.
Nc1ccccc1Oc1ncc(C(F)(F)F)cc1Cl,8.1%,14.1%,-3.2,3.1%,52.7%,5.22µM*
Cc1ccc(-c2nc3ccc([N+](=O)[O-])cc3[nH]2)cc1,?,.,22.0,.,2.9%,128.6%
CCOC(=O)c1c(-c2ccccc2)csc1NC(=O)CSc1nnnn1C,7.08µM*,?,-32.5,?,.,4.65µM*
COc1ccc(Cc2c(C3CCCCC3)nc3ccc(Cl)cn23)c(C)c1,.,.,-19.3,.,.,.
Cn1c(Nc2ccccc2)nc2cnc(Nc3cccc(Cl)c3)cc21,.,.,-7.1,.,.,.
CCc1ccc(CNC(=O)C2CCCN(c3nnc(C)c4c(C)n(-c5ccccc5)nc34)C2)cc1 (stereo not drawn),0.5%,.,-107.8*,-24.0%[46.1 µM],?,?
COC(=O)[C@@]12CCCCN1[C@H](c1ccc(-c3ccc(Cl)c(Cl)c3)c(OC)c1)[C@H]1C(=O)N(C)C(=O)[C@H]12,6.3%,.,7.8,.,.,.
Cc1sc2ncnc(NC3CCN(Cc4ccccc4)CC3)c2c1C,1µM*,?,-80.7*,?,-8.1%,-13.9%
COc1ccc(CCN2C(=O)NC(NC(=O)c3ccccc3OC)(C(F)(F)F)C2=O)cc1OC (stereo not drawn),.,25.7%[46.1 µM],8.4,15.5%[46.1 µM],.,.
Nc1c(S(=O)(=O)c2ccccc2)c2nc3ccccc3nc2n1/N=C/c1ccco1,?,?,-31.8,-17.5%,?,?
O=C(NCc1ccc(F)cc1)C(=O)Nc1ccc2nc3n(c(=O)c2c1)CCCCC3,.,21.3%[46.1 µM],4.8,-1.4%[46.1 µM],.,.
COCCn1c(C)cc(C(=O)CSc2nc(C)nc3sc4c(c23)CCC4)c1C,10µM*,3.66µM*,-79.8*,10.3µM*,.,.
Cc1cccc(-c2n[nH]c(=S)n2/N=C/c2ccco2)c1,13.0%,.,-22.3,.,39.5%,36.4%
SMILES,HCV inhibitor,Marburg entry inh,HCMV antiviral,Lassa entry inh,Pf growth 96h,Pf growth 48h
CCOC(=O)c1[nH]c(C)c(CCC(=O)NC(C)c2ccccc2)c1C (stereo not drawn),.,.,-1.9,-6.0%[46.1 µM],.,.
CCn1c(=S)sc2c(=O)n(CC(=O)Nc3cccc(Cl)c3)c(C)nc21,?,.,-20.1,.,?,?
Cc1ccc(C)c(CNS(=O)(=O)c2c(C(=O)N3CCCC3)c(C)n(C)c2C)c1,31.9%,8.7%[46.1 µM],?,1.7%[46.1 µM],?,?
CCCCNCCOCCOc1ccccc1-c1ccccc1,?,?,?,?,?,10.4µM*
CCOC(=O)c1ccc(NC(=O)CC2C(=O)N(c3ccc(C)cc3)C(=O)N2C2CCCC2)cc1 (stereo not drawn),.,.,-39.0,?,.,.
COc1ccc(-c2nc3ccc([N+](=O)[O-])cc3[nH]2)cc1,-11.9%,?,43.8,8.91µM*,?,185.5%
Cc1csc2c(NC3CCN(Cc4ccccc4)CC3)ncnc12,?,2.82µM*,-18.2,-13.7%[46.1 µM],-20.0%,-10.0%
Cc1ccc(NC(=O)CN(C)C(C)C(=O)Nc2ccc(S(=O)(=O)N3CCCC3)cc2)cc1 (stereo not drawn),?,-3.9%,-0.7,4.9%,11.7µM*,11.7µM*
COc1ccccc1/C=C1\CCC(C2CCCC2)C1=O (stereo not drawn),-9.6%,.,-24.3,.,14.7µM*,57.1%
COc1ccc(-c2csc3ncnc(N4CCN(Cc5ccccc5)CC4)c23)cc1,2.9%,0.9%,-88.7*,11.0%,6.57µM*,?
COc1cc([N+](=O)[O-])ccc1NC(=O)N1CCN(c2cc(-c3noc(C)n3)ccc2C)CC1,.,.,-18.7,-16.9%[46.1 µM],.,.
O=C1NC(=O)C(Cc2ccc(Cl)cc2)(c2ccccc2)N1 (stereo not drawn),-0.6%,-21.0%[46.1 µM],-26.6,?,.,.
CCN1c2ccccc2-c2nc(SCC(=O)Nc3cccc(C(F)(F)F)c3)ncc2S1(=O)=O,.,.,-26.6,-6.3%[46.1 µM],.,.
CCOc1ccc(-n2c(=O)c3c(C)c(C(=O)N(C)C)sc3n(Cc3cc(C)ccc3C)c2=O)cc1,.,.,42.1,6.1%[46.1 µM],.,.
O=C(COc1ccc(Cl)cc1)Nc1ccc2c(c1)C(=O)NC2=O,-1.6%,4.2%[46.1 µM],-23.4,23.5%[46.1 µM],?,22.2%
COC(=O)c1c(-c2ccc(OC)cc2)sc2cc(OC)c(OC)cc12,?,.,68.6,.,.,.
CCc1ccc(C(=O)c2cn(CC(=O)NCCc3ccccc3)c3nc(C)ccc3c2=O)cc1,.,.,-0.6,18.8%[46.1 µM],.,.
Cc1nc(-c2ccncc2)sc1C(=O)Nc1ccc(Br)cc1,-6.6%,?,-72.0*,2.6%[46.1 µM],3.2%,?
COCC(C)n1c(C)cc(C(=O)CSc2nnc(Nc3ccccc3F)s2)c1C (stereo not drawn),?,?,-11.7,?,0.586µM*,1.47µM*
COC(=O)c1cc2oc(C)cc2n1Cc1ccc(Cl)cc1,.,.,32.7,-11.9%[46.1 µM],.,.
COc1ccc2[nH]c(-c3ccccc3)cc2c1,-28.1%,8.91µM*,-36.1,-26.6%,-43.4%,-14.5%

# Compound activity: PubChem BioAssay, National Center for Advancing Translational Sciences (NCATS)
